High-throughput results deposited in PubChem by several laboratories.
PLC-beta3 inh – inhibitors of human phospholipase C beta3; Purified PLC-beta3, fluorogenic substrate, fluorescence; inhibition, % at 12.2 µM; 0.18% of 370,000 active; in the data active = inhibition above about 11%
GC-B act – GC-B (human) receptor activation; activation, % at 10 µM; 0.11% of 370,000 active; AID 1920062; HEK293-GC-B cells, CNP EC30, cGMP TR-FRET; 0% at EC30 CNP, 100% saturating CNP;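 active = activation at 10 µM reaching about 35% in either raw or pattern-adjusted values, limit read from the data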
NPR1 activator – GC-A (human) enzyme activation; 0.14% of 370,000 active; AID 1671463; activation, % at 10 µM; P16066; HEK293 GC-A cells, cGMP TR-FRET, EC30 ANP; 0% at EC30 ANP, 100% saturating ANP; in the data active = activation above about 40%
PLCg1 inh – PLC-gamma1 (human) inhibition, primary screen; P19174; purified PLC-gamma1, fluorogenic substrate, fluorescence; inhibition, % at 12.2 µM; 0.84% of 370,000 active; AID 720700; in the data active = inhibition above about 9.5%
A number is an active result; – = inactive. In the library only some 1.2% were active in any assay of this set; here they are far more common.

SMILES | PLC-beta3 inh | GC-B act | NPR1 activator | PLCg1 inh
COC1=CC(=O)c2nc(Cl)ccc2C1=O | – | – | – | 10
CCSc1cc(N2CCCC2)nc(-c2ccc(C)cc2)n1 | – | – | – | –
CC(C)CC(c1nnnn1Cc1cccs1)N1CCN(c2nc3ccccc3s2)CC1 (stereo not drawn) | – | – | – | 9.9
c1coc(CSSCc2ccco2)c1 | – | – | – | 13
COCCNC(=O)/C(C#N)=C/c1ccc(O)cc1 | – | – | – | –
O=C(NCc1ccc2c(c1)OCO2)c1ccc2c(c1)N(Cc1c(F)cccc1Cl)C(=O)CS2 | – | – | – | –
COc1ccc2c(c1)CCc1c-2n[nH]c1C(=O)NCCC(C)C | – | – | – | –
CC(=O)Nc1ccc(NC(=O)c2cc(-c3cc(F)ccc3OCC3CCCO3)n[nH]2)cc1 (stereo not drawn) | – | – | – | –
C[C@@H](Oc1ccccc1)c1nnn(Cc2ccccc2)c1-c1c([C@@H](C)Oc2ccccc2)nnn1Cc1ccccc1 | – | – | – | 16
Cn1c(N)c(C(=O)Nc2cccc(Cl)c2)c(=O)n(C)c1=O | – | – | 47 | –
CCOc1ccc(NC(=O)CSc2nnc(Cc3cccn3C)n2-c2ccc(F)cc2)cc1 | – | – | – | –
CCOC(=O)Cc1cc(=O)n2[nH]c(C)c(-c3ccc(Cl)cc3)c2n1 | – | 45 | 44 | –
CC(C)CC(=O)N1CCN(c2ccc([N+](=O)[O-])c(NCc3ccccc3)c2)CC1 | – | – | – | 13
O=C(CNCc1ccccc1Cl)Nc1ccc2c(c1)OCCO2 | – | – | – | –
COc1ccc(C(=O)CN2C(=O)NC3(CCCc4ccccc43)C2=O)cc1OC (stereo not drawn) | – | – | – | –
CCOC(=O)C1=C(N)Oc2cc(O)ccc2C1c1ccc(Br)cc1 (stereo not drawn) | – | – | 53 | –
COc1cccc(NC(=O)CN(C)C(C)C(=O)Nc2ccc(S(=O)(=O)N3CCCC3)cc2)c1 (stereo not drawn) | – | – | – | –
CC(=O)NC12CC3CC(C1)CC(C(=O)Nc1nc4ccc(F)cc4s1)(C3)C2 | – | – | 43 | –
COc1ccc(C(=O)CC(=O)C(=O)Nc2c(C)cccc2C)cc1 | – | – | – | –
CCOc1ccc(S(=O)(=O)N(C)C)cc1-c1nc2c(C(C)(C)C)nn(C)c2c(=O)[nH]1 | – | 68.5 | 58.4 | –
CCN(CC)S(=O)(=O)c1ccc(C)c(NC(=O)COC(=O)CNC(=O)c2ccc(C(C)(C)C)cc2)c1 | – | – | – | –
O=C(Nc1ccc(Br)cc1)c1cccc(N2C(=O)C3C4C=CC(C4)C3C2=O)c1 (stereo not drawn) | – | – | – | 13.5
CN(Cc1ccccc1)CC(O)CN(C)Cc1ccccc1 | – | – | – | –
CCCCn1c(=O)c(F)cn(Cc2ccc(OC)c([N+](=O)[O-])c2)c1=O | – | – | – | –
O=[N+]([O-])c1c(Nc2ccc(O)cc2)cc(Cl)c2nonc12 | – | 50 | 62 | –
SMILES | PLC-beta3 inh | GC-B act | NPR1 activator | PLCg1 inh
CCCCn1nnnc1C(c1ccccc1)N1CCN(c2ccccn2)CC1 (stereo not drawn) | – | – | – | –
CCOc1ccc(CCNC(=O)COC(=O)COc2ccc(C#N)cc2)cc1OCC | – | – | – | –
COc1ccccc1NS(=O)(=O)c1ccc2c(c1)N(C(C)=O)CC(C)S2 (stereo not drawn) | – | – | – | –
C[C@H]1COc2cccc(NCCO)c2S(=O)(=O)N1 | – | – | – | –
Cc1ccc(C)c(N(C)C(=O)c2cc3c(=O)[nH]c4ccc(C)cc4c3s2)c1 | – | 37.2 | – | –
c1ccc(Cn2nnc3c(Nc4ccc5c(c4)OCO5)nc(C4CC4)nc32)cc1 | – | 41 | – | –
CC(C)(C)C1CCC2(CC1)C(Nc1cccc(C(F)(F)F)c1)=NC(=S)N2CC#N (stereo not drawn) | – | 45.9 | – | –
C=CC[C@@H](CC(=O)N(CCO)Cc1ccccc1)C(=O)NC[C@@H](OC(=O)[C@@H](CC=C)Cc1ccc(F)cc1)c1ccccc1 | – | – | – | 10
N=C1C(c2nc3ccccc3s2)=C(O)CN1C1CCCCC1 | – | – | 54.0 | –
CSc1cccc(NC(=O)c2cc(S(=O)(=O)N3CCCCC3)c[nH]2)c1 | – | – | – | –
CC(=O)Nc1ccc(C(=O)OCc2ccc(Cl)cc2)cc1 | – | – | – | –
CSc1ncccc1C(=O)OCn1nnc2ccccc2c1=O | – | – | – | –
COCCNC(=O)/C(C#N)=C/c1cccc(/C=C(\C#N)C(=O)NCCOC)c1 | – | – | 42.2 | –
N#C/C(C(=O)Nc1ccc(Cl)cc1)=C(/S)Nc1ccccc1 | – | – | 58 | –
CC(C)c1ccc(C2NC(=S)NC3=C2C(=O)CCC3)cc1 (stereo not drawn) | – | – | 50 | –
Cc1c(NC(=O)C(Sc2ccccc2)c2ccccc2)cccc1[N+](=O)[O-] (stereo not drawn) | – | – | – | –
C/C(C/C(C)=C1/SC(=S)NC1=O)=C1\SC(=S)NC1=O | – | – | – | 72.9
Cc1cccc(Cl)c1NC(=O)N(C)c1ccccc1 | – | – | – | 12
Cc1ccc(Cn2c(=O)c3ccccc3n3nc(C)cc23)cc1 | – | 36 | – | –
Cn1c(CNC(=O)CNS(=O)(=O)c2ccccc2)cc(=O)n(C)c1=O | – | – | – | –
Cc1ccc(Cc2c(-c3ccc(Cl)cc3)nc3cc(C)ccn23)cc1 | – | 48.0 | – | –
COc1ccc(NC(=O)C(Cl)=C(Cl)Cl)cn1 | – | – | – | –
Cc1cc(C)c(S(=O)(=O)ON2C(=O)c3ccccc3C2=O)cc1C | – | 36 | – | –
CCNc1nc(NC(C)(C)C)nc(N(C#N)CC)n1 | – | 48 | 44 | –
CCOC(=O)c1cnc2ccc(C(=O)OC)cc2c1NCCc1ccc(OC)c(OC)c1 | – | 36.2 | – | –
SMILES | PLC-beta3 inh | GC-B act | NPR1 activator | PLCg1 inh
COc1ccc(-n2c(N)c(C(=O)NCC3CCCO3)c3nc4ccccc4nc32)c(OC)c1 (stereo not drawn) | – | 40 | 40 | –
CC1(C)Cc2cccc(C(=O)NCc3ccco3)c2O1 | – | – | – | –
Cc1ccccc1CN1C(=O)CSCC1(C)C(=O)NCc1ccccc1 (stereo not drawn) | – | – | – | –
CC(=O)Nc1ccc2oc(-c3cc(F)c(F)cc3Cl)nc2c1 | – | – | 58 | –
O=C1c2ccccc2C(=O)N1OS(=O)(=O)c1ccc(F)cc1 | – | – | 42 | –
CCOc1ccc(CN(C)C(=O)c2ccc(S(=O)(=O)N(C)c3ccccc3OC)cc2)cc1 | – | – | – | 10
COC(=O)[C@]12C[C@H](CC(=O)NCc3ccc(OC)c(OC)c3)C(=O)N(Cc3ccc(Cl)cc3Cl)C1=C[C@H](C(C)C)O[C@@H]2C1CC1 | – | – | – | –
CCc1nnc(NC(=O)CCC(=O)N2CCN(Cc3ccc(C)cc3C)CC2)s1 | – | – | – | 13.7
O=C1c2ccccc2C(Nc2ccccc2)N1Cc1ccc2c(c1)OCO2 (stereo not drawn) | – | – | 61.6 | –
Cc1ccc(Cc2c(-c3ccc(C)cc3)nc3cc(C)ccn23)cc1 | – | – | – | –
CCC(CC)=C(C#N)C(=O)NC1CCCCC1 | – | – | – | –
O=[N+]([O-])c1ccc(O)c(P(=O)(c2ccccc2)c2ccccc2)c1 | – | – | – | –
N/C(=N\OC(=O)c1ccc(Cl)cc1Cl)c1ccncc1 | – | – | 43.0 | –
Cc1csc(N=Nc2ccc(N(C)C)cc2)[n+]1[O-] | – | – | – | 11.2
CCCCn1c(SCC(=O)Nc2nnc(C(C)C)s2)nc2c1c(=O)n(C)c(=O)n2C | – | – | – | –
